RORgamma inh = inhibitors of mouse ROR gamma transcriptional activity; Drosophila S2 Gal4-RORgamma UAS-luciferase reporter, 20 h; Potency, µM (titrated, usually from 53.6 µM), actives largely listed as inhibitors; 310,000 compounds, 5.4% hits; AID 2551; further: nearly all actives have a fitted effect of over 60% in size
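Drosophila Schneider cells stably carrying a metallothionein-driven Gal4 DBD–ROR gamma fusion and a UAS-Photinus luciferase reporter were exposed to compound for 1 hr, then induced with copper sulfate (700 uM final) for 20 hr at ambient temperature before luminescence reading.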
PLK1 PBD block = inhibitors of human PLK1 polo-box domain binding | 360,000 compounds, 2.8% hits | Plk1 PBD binding of FITC phosphopeptide, fluorescence polarization | Potency, µM, hits mostly inhibitors | P53350; further: series mostly up to about 57 µM; nearly all actives have a fitted effect of over 65% in size
Target sequence (P53350 whole entry, looked up, the tested form may be a part): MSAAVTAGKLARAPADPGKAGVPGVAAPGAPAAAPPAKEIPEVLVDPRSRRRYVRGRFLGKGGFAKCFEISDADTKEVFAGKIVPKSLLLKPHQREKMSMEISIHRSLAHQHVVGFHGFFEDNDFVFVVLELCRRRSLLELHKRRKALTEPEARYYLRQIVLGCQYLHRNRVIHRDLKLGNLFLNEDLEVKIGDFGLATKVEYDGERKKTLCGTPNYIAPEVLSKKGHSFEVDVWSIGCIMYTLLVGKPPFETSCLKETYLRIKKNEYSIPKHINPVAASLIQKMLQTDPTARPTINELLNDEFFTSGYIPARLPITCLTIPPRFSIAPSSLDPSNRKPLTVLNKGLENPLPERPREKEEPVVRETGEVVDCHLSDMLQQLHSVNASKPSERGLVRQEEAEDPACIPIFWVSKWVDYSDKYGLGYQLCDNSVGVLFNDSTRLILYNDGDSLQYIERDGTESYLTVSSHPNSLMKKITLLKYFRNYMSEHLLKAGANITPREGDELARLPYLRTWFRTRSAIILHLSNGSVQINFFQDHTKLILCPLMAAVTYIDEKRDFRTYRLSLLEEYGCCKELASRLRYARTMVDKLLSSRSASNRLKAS
ALDH1A1 inh = inhibitors of human aldehyde dehydrogenase 1A1; 220,000 compounds, 7.3% hits; Potency, µM (doses to about 75.3 µM), hits mostly inhibitors; Purified ALDH1A1, NADH fluorescence, propionaldehyde substrate; P00352; active means well fitted inhibition curve with a large enough effect, not every such curve was filed as active; inconclusive means small, poorly fitted or top-dose-only effect, or another doubt; inactive means no such curve, though single readings can be large or run the other way
VP16 counter = counter-screen for ROR gamma inhibitors: Gal4-VP16 reporter | Drosophila S2 Gal4-VP16 UAS-luciferase, luminescence, 20 h | Potency, µM (doses to about 53.6 µM), hits mostly inhibitors | 310,000 compounds, 3.5% hits | AID 2546;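 further: Gal4-VP16 expression switched on by copper sulfate through the metallothionein promoter; nearly all actives have a fitted effect of over 50% in size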
Sfp inh = inhibitors of Bacillus subtilis Sfp phosphopantetheinyl transferase; Q9F4F7; Biochemical Sfp PPTase activity, qHTS; Potency, µM, usual class: inhibitors; 310,000 compounds, 3.5% hits; AID 1490;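 further: the enzyme is Sfp with the accession as filed and its product quenches rhodamine fluorescence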
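Compounds were incubated with enzyme (final 15 nM) for 15 min at room temperature before substrate addition started the reaction. Fluorescence at 525 nm excitation, 598 nm emission was recorded immediately and after 30 minutes.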
TbPYK inh = Trypanosoma brucei pyruvate kinase inhibition, cherry-pick confirmation; Potency, µM (top dose mostly 76.9 µM), actives largely listed as inhibitors; shares compounds with PLK1 PBD block; recombinant TbPYK, Kinase-Glo ATP luminescence; AID 720569; 890 compounds, 67% hits; further: nearly all actives have a fitted effect of over 70% in size
TbPYK ADP-Glo = TbPYK inhibition, orthogonal confirmation; Potency, µM (highest dose often 76.9 µM), most hits filed as inhibitors; recombinant TbPYK, ADP-Glo luminescence, 60 min; 890 compounds, 62% hits; shares compounds with PLK1 PBD block; AID 720584; further: nearly all actives have a fitted effect of over 75% in size
Large screens that a line does not name were inactive (follow-up assays come after a bar, where shown). The list is not random: actives were taken first. Their share in the collection is about 12%. Unless noted, the call rests on the fitted dose curve; in most records, active means well fitted curve in the direction sought with a large enough effect; inconclusive means small, poorly fitted or top-dose-only effect, or another doubt; inactive means no such curve, though single readings can be large; an effect the other way counts as inactive or inconclusive.

CC1(C)Cc2c(c(N3CCOCC3)nc3sc(C(=O)Nc4ccccc4)c(N)c23)CO1	none (no result: ALDH1A1 inh)
N#C/C(=C(/O)c1ccc2c(c1)OCO2)c1nc2cc(C(F)(F)F)ccc2s1	PLK1 PBD block inconclusive, VP16 counter inconclusive (no result: ALDH1A1 inh)
Cn1c(/C(C#N)=N/O)nc2ccccc21	RORgamma inh inconclusive, ALDH1A1 inh inconclusive
COc1ccc(C(=O)/C=C/c2ccc(OC)c(CN3CCOCC3)c2)cc1	RORgamma inh inconclusive, ALDH1A1 inh inconclusive, VP16 counter inconclusive
CC(C)Sc1nc2c(c(=O)[nH]c(=O)n2C)n1Cc1ccc(Cl)cc1	PLK1 PBD block inconclusive, ALDH1A1 inh 35µM | TbPYK inh 3.2µM | TbPYK ADP-Glo 5µM
Nc1ccc(Cc2nc3c(ccc4ccccc43)[nH]2)cc1	RORgamma inh inconclusive, ALDH1A1 inh inconclusive
CC(Oc1ccccc1Cl)C(=O)Nc1ccc(S(=O)(=O)N2CCN(C)CC2)cc1 (stereo not given)	PLK1 PBD block 19µM (no result: RORgamma inh, ALDH1A1 inh, VP16 counter, Sfp inh) | TbPYK inh inconclusive | TbPYK ADP-Glo inconclusive
COC(=O)c1ccc(C(NC(=O)OCc2ccccc2)/C(=C/[C@@H](C)C(=O)NCc2ccccc2)c2cccnc2)cc1 (stereo not given in full)	none (no result: PLK1 PBD block)
CCOC(=O)c1c[nH]n(-c2ccc(C)cc2)c1=O	ALDH1A1 inh inconclusive
CC[n+]1c(/C=C2/C=C(C)CC(C)C2)sc2ccccc21 (stereo not given)	PLK1 PBD block 13.4µM, ALDH1A1 inh inconclusive, Sfp inh 44.7µM | TbPYK inh inconclusive | TbPYK ADP-Glo inconclusive
O=C(CSc1nnc(-c2ccco2)c(-c2ccco2)n1)c1ccccc1	PLK1 PBD block 16.8µM | TbPYK inh 14.1µM | TbPYK ADP-Glo 20µM
COc1ccc(N2CSC3=C(C#N)C(c4cccc(OC)c4OC)CC(=O)N3C2)cc1 (stereo not given)	PLK1 PBD block 7.52µM, ALDH1A1 inh 12.6µM, Sfp inh 3.55µM | TbPYK inh 1.58µM | TbPYK ADP-Glo 1.41µM
CCc1ccccc1N1CSC2=C(C#N)C(c3ccccc3F)CC(=O)N2C1 (stereo not given)	RORgamma inh inconclusive, PLK1 PBD block 18.9µM, ALDH1A1 inh 2.82µM, VP16 counter inconclusive, Sfp inh 1.12µM | TbPYK inh 1.12µM | TbPYK ADP-Glo 1.78µM
CC1(C)Cc2c(c(N3CCOCC3)nc3sc(C(=O)Nc4cccc(Cl)c4)c(N)c23)CO1	PLK1 PBD block inconclusive, Sfp inh 44.7µM (no result: ALDH1A1 inh) | TbPYK inh 1.12µM | TbPYK ADP-Glo 3.55µM
Fc1cccc(C[n+]2csc3ccccc32)c1	RORgamma inh inconclusive, PLK1 PBD block 24µM, ALDH1A1 inh 0.35µM, VP16 counter inconclusive, Sfp inh 20µM | TbPYK inh inconclusive | TbPYK ADP-Glo 13µM
Cc1cc(Cc2cc(C)cc(C(C)(C)C)c2O)c(O)c(Cc2cc(C)cc(C(C)(C)C)c2O)c1	none (no result: RORgamma inh, PLK1 PBD block, VP16 counter, Sfp inh)
O=C(NCCc1ccc(O)c(O)c1)C1COc2ccccc2O1 (stereo not given)	Sfp inh 50.1µM (no result: ALDH1A1 inh) | TbPYK inh 17.8µM | TbPYK ADP-Glo 17.8µM
COCCn1c(C)cc(C2=NNC(=NC(C)(C)C)SC2)c1C	PLK1 PBD block inconclusive, ALDH1A1 inh inconclusive, VP16 counter inconclusive
O=C(O)c1ccc(NS(=O)(=O)c2ccc3c(c2)C2C=CCC2C(c2ccccc2F)N3)cc1 (stereo not given)	PLK1 PBD block inconclusive, ALDH1A1 inh inconclusive, Sfp inh 10µM | TbPYK inh inconclusive | TbPYK ADP-Glo inconclusive
COc1ccc(CCCNC(=O)C2Cc3c(-c4ccc5c(c4)OCO5)ccnc3O2)cc1 (stereo not given)	none (no result: RORgamma inh, ALDH1A1 inh, VP16 counter, Sfp inh)
CNC[C@@H]1Oc2cc(Br)ccc2S(=O)(=O)N([C@@H](C)CO)C[C@@H]1C	none (no result: RORgamma inh, ALDH1A1 inh, VP16 counter, Sfp inh)
COCCn1nnnc1C(c1cc2cc(OC)c(OC)cc2[nH]c1=O)N1CCN(c2ccc(O)cc2)CC1 (stereo not given)	PLK1 PBD block inconclusive, ALDH1A1 inh inconclusive, VP16 counter inconclusive, Sfp inh inconclusive | TbPYK inh 6.3µM | TbPYK ADP-Glo 16µM
O=C(CCN1CCc2ccccc2C(c2ccccc2)C1)c1ccc2c(c1)OCCO2 (stereo not given)	RORgamma inh 4.47µM, PLK1 PBD block 2.99µM, ALDH1A1 inh 0.141µM, VP16 counter 3.55µM, Sfp inh 44.7µM | TbPYK inh inconclusive | TbPYK ADP-Glo inconclusive
Cc1ccc(Oc2ccc(NC(=O)CSc3n[nH]c(N)n3)cc2)cc1	RORgamma inh inconclusive, ALDH1A1 inh inconclusive, VP16 counter inconclusive
CCOC(=O)[C@]12CCC=C1N(Cc1ccco1)C(=O)[C@H](CC(=O)NCCC(C)C)C2	none (no result: RORgamma inh, ALDH1A1 inh, VP16 counter, Sfp inh)
O=P(c1ccccc1)(c1ccccc1)c1ccccc1C(Br)Br	none (no result: RORgamma inh, ALDH1A1 inh, VP16 counter, Sfp inh) | TbPYK inh 22µM | TbPYK ADP-Glo 32µM
COc1cc(C2Nn3c(nnc3-c3ccccc3OC)S2)ccc1O (stereo not given)	PLK1 PBD block 21.2µM, ALDH1A1 inh 23.8µM, Sfp inh inconclusive | TbPYK inh 0.224µM | TbPYK ADP-Glo 3.98µM
O=C(O)CC/C=C\CC[C@H]1[C@@H](N2CCCCC2)[C@@H](O)C[C@@H]1OCc1ccc(-c2ccccc2)cc1	none (no result: PLK1 PBD block)
N#C/C(=C\c1ccc(O)c(O)c1)C(=O)Nc1ccccc1	RORgamma inh inconclusive, ALDH1A1 inh inconclusive, VP16 counter inconclusive
CC1CN(C(=O)CSc2nc(N)c(NC(=O)c3ccc(C(F)(F)F)cc3)c(=O)[nH]2)CC(C)O1 (stereo not given)	none (no result: RORgamma inh, ALDH1A1 inh, VP16 counter, Sfp inh)
Cn1ncc(N=Cc2ccccc2O)c1C(=O)Nc1ccccc1	none
COc1ccc(OC)c(CN2CCN(C(=O)CN3C(=O)NC4(CCCC4)C3=O)CC2)c1	none (no result: RORgamma inh, ALDH1A1 inh, VP16 counter, Sfp inh)
CC(=O)c1ccc(NC(=O)CSc2nnc(-c3ccco3)c(-c3ccco3)n2)cc1	PLK1 PBD block 13.4µM, ALDH1A1 inh 1.41µM, Sfp inh 8.91µM | TbPYK inh 28.2µM | TbPYK ADP-Glo 31.6µM
CCOC1=CC2=C(C(=O)C(Cl)=CC2=O)[C@@H]2CN(S(=O)(=O)c3ccc(C)cc3)[C@@H](c3ccccc3)[C@H]12	PLK1 PBD block 6.7µM (no result: RORgamma inh, ALDH1A1 inh, VP16 counter, Sfp inh) | TbPYK inh 1.41µM | TbPYK ADP-Glo 2µM
Cc1ccc(-c2nc3ccccc3n2C)o1	RORgamma inh 11µM, ALDH1A1 inh inconclusive, VP16 counter inconclusive, Sfp inh 35µM | TbPYK inh inconclusive | TbPYK ADP-Glo inactive
CCn1c(SCC(=O)OCc2ccccc2)nnc1-c1ccco1	none
CC(C)NC(=O)c1cc(C2CCCCN2C(=O)c2cc(C(C)(C)C)nn2C)on1 (stereo not given)	none (no result: RORgamma inh, ALDH1A1 inh, VP16 counter, Sfp inh)
CSc1nsc(SC)c1NC(=O)N1CCCC1	none | TbPYK inh inconclusive | TbPYK ADP-Glo 32µM
C=C(C)CSC1=C(C#N)C(c2ccccc2Cl)CC(=O)N1 (stereo not given)	PLK1 PBD block 13.4µM, ALDH1A1 inh inconclusive, Sfp inh 44.7µM | TbPYK inh 5.01µM | TbPYK ADP-Glo 8.91µM
CCOc1cc2[nH]c(=S)n(Cc3ccc(C(=O)NCCN(CC)CC)cc3)c(=O)c2cc1OCC	none (no result: ALDH1A1 inh) | TbPYK inh 14µM | TbPYK ADP-Glo 14µM
Fc1cccc(Cc2c(-c3ccco3)nc3ccc(Br)cn23)c1	PLK1 PBD block 23.8µM (no result: RORgamma inh, ALDH1A1 inh, VP16 counter, Sfp inh) | TbPYK inh inconclusive | TbPYK ADP-Glo inconclusive
Cc1nc(-c2ccc(C(=O)N3CCCC3)cc2)cs1	ALDH1A1 inh 25.1µM | TbPYK inh inconclusive | TbPYK ADP-Glo inactive
